Experimental data taken from the supplement of paper PMC8975748.
Counter-ions that a name gives are not always drawn.

Test system: Saccharomyces cerevisiae BY4741 SeMeCo community
Experiment: z-score of subpopulation abundance vs DMSO median, subpopulation auxotrophic for U; higher = larger share of this subpopulation than in DMSO controls
Conditions: 10 µM; 24 h; SM minimal medium; subpopulation (auxotrophy): U
Method: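 Fluorescent four-plasmid SeMeCo (self-establishing metabolically cooperating S. cerevisiae BY4741 community; plasmids pH-mRuby2, pL-mWasabi, pU-eCFP, pM-TagRFP657) was grown 24 h in minimal SM medium with each Selleck FDA-approved drug at 10 µM in 384-well plates. Cells were fixed and imaged by high-content confocal microscopy. For each auxotrophic subpopulation (and the prototroph), a z-score gives the deviation from the DMSO vehicle-control population median.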

Row | Structure (SMILES) | z-score of subpopulation abundance
1 | Nc1cc(C(Cl)=C(Cl)Cl)c(S(N)(=O)=O)cc1S(N)(=O)=O [Clorsulon] | 0.03
2 | Cc1cc(NS(=O)(=O)c2ccc(N)cc2)no1 [Sulfamethoxazole sodium] | 0.7
3 | CCN(CC)CCNC(=O)c1cc(S(C)(=O)=O)ccc1OC [Tiapride Hydrochloride] | 0.29
4 | CC[C@H]1OC(=O)[C@H](C)[C@@H](O[C@H]2C[C@@](C)(OC)[C@@H](O)[C@H](C)O2)[C@H](C)[C@@H](O[C@@H]2O[C@H](C)C[C@H](N(C)C)[C@H]2O)[C@](C)(O)C[C@@H](C)CN(C)[C@H](C)[C@@H](O)[C@]1(C)O [Azithromycin] | -0.41
5 | CN(C)CCc1c[nH]c2ccc(C[C@H]3COC(=O)N3)cc12 [Zolmitriptan] | -0.08
6 | O=C(Nc1cc(Cl)cc(Cl)c1O)c1c(O)c(Cl)cc(Cl)c1Cl [Oxyclozanide] | -0.91
7 | C[C@]12CCC3=C4CCC(=O)C=C4CC[C@H]3[C@@H]1CC[C@@]2(O)CC#N [Dienogest] | -0.87
8 | COC(=O)Nc1nc2cc(Sc3ccccc3)ccc2[nH]1 [Fenbendazole] | -0.17
9 | OCc1ccc(Cl)cc1Cl [2,4-dichlorobenzyl alcohol] | 0.58
10 | CO[C@H]1C[C@@H]2CC[C@@H](C)[C@@](O)(O2)C(=O)C(=O)N2CCCC[C@H]2C(=O)O[C@H]([C@H](C)C[C@@H]2CC[C@@H](OP(C)(C)=O)[C@H](OC)C2)CC(=O)[C@H](C)/C=C(\C)[C@@H](O)[C@@H](OC)C(=O)[C@H](C)C[C@H](C)/C=C/C=C/C=C/1C [Ridaforolimus (Deforolimus, MK-8669)] | 3.51
11 | C[C@H]1c2cccc(O)c2C(O)=C2C(=O)[C@]3(O)C(O)=C(C(N)=O)C(=O)[C@@H](N(C)C)[C@@H]3[C@@H](O)[C@@H]21 [Doxycycline monohydrate] | -0.54
12 | C#C[C@]1(OC(C)=O)CC[C@H]2[C@@H]3CCC4=C[C@@H](OC(C)=O)CC[C@@H]4[C@H]3CC[C@@]21C [Ethynodiol diacetate] | -1.03
13 | CCOC(=O)C1=C(C)NC(C)=C(C(=O)OC)C1c1cccc([N+](=O)[O-])c1 (stereo not given) [Nitrendipine] | 1.29
14 | NC12CC3CC(CC(C3)C1)C2 [Amantadine] | -0.38
15 | CC(=O)O[C@]1(C(C)=O)CC[C@H]2[C@@H]3C[C@H](C)C4=CC(=O)CC[C@]4(C)[C@H]3CC[C@@]21C [Medroxyprogesterone acetate] | 0.34
16 | COc1ccc2c(c1)c(CC(=O)OCC(=O)O)c(C)n2C(=O)c1ccc(Cl)cc1 [Acemetacin] | -0.02
17 | CC(=O)OC(C)C[N+](C)(C)C (stereo not given) [Methacholine chloride] | 0.32
18 | N#Cc1ccc2[nH]cc(CCCCN3CCN(c4ccc5oc(C(N)=O)cc5c4)CC3)c2c1 [Vilazodone] | -0.66
19 | N=C(N)NS(=O)(=O)c1ccc(N)cc1 [Sulfaguanidine] | -0.5
20 | COc1cccc2c1C(=O)c1c(O)c3c(c(O)c1C2=O)C[C@@](O)(C(=O)CO)C[C@@H]3O[C@H]1C[C@H](N)[C@@H](O)[C@H](C)O1 [Epirubicin HCl] | 1.23

Row | Structure (SMILES) | z-score of subpopulation abundance
21 | O=C1C(=O)c2ccccc2C(O)=C1C1CCC(c2ccc(Cl)cc2)CC1 (stereo not given) [Atovaquone] | -0.2
22 | CN(C)CCN1C(=O)c2cccc3cc(N)cc(c23)C1=O [Amonafide] | -1.14
23 | O=c1[nH]c(=O)n([C@H]2C[C@H](O)[C@@H](CO)O2)cc1/C=C/Br [Brivudine] | 0.12
24 | CCCCOC(=O)c1ccc(O)cc1 [Butylparaben] | -0.7
25 | N=C(N)NC(=N)N1CCOCC1 [Moroxydine HCl] | 0.43
26 | CN[C@@H]1[C@H](O[C@H]2[C@H](O[C@H]3[C@H](O)[C@@H](O)[C@H](NC(=N)N)[C@@H](O)[C@@H]3NC(=N)N)O[C@@H](C)[C@]2(O)CO)O[C@@H](CO)[C@H](O)[C@H]1O [Dihydrostreptomycin sulfate] | 0.78
27 | CC[C@H]1OC(=O)[C@H](C)[C@@H](O[C@H]2C[C@@](C)(OC)[C@@H](O)[C@H](C)O2)[C@H](C)[C@@H](O[C@@H]2O[C@H](C)C[C@H](N(C)C)[C@H]2O)[C@](C)(O)C[C@@H](C)[C@@H]2N[C@@H](COCCOC)O[C@H]([C@H]2C)[C@]1(C)O [Dirithromycin] | 0.26
28 | C[C@@H]1[C@H](O)[C@@H](C)/C=C/C=C/C=C/C=C/C=C/C=C/C=C/[C@H](O[C@@H]2O[C@H](C)[C@@H](O)[C@H](N)[C@@H]2O)C[C@@H]2O[C@](O)(C[C@@H](O)C[C@@H](O)[C@H](O)CC[C@@H](O)C[C@@H](O)CC(=O)O[C@H]1C)C[C@H](O)[C@H]2C(=O)O [Amphotericin B] | -0.38
29 | O=c1ccn(C2CC(O)C(CO)O2)c(=O)[nH]1 (stereo not given) [2-deoxyuridine] | -1.16
30 | O=C(Nc1c(Cl)cncc1Cl)c1ccc(OC(F)F)c(OCC2CC2)c1 [Roflumilast] | 0.07
31 | O=C1CCc2ccc(OCCCCN3CCN(c4cccc(Cl)c4Cl)CC3)cc2N1 [Aripiprazole] | 0.55
32 | C[N+]1(C)[C@@H]2C[C@@H](OC(=O)C(O)(c3cccs3)c3cccs3)C[C@H]1[C@@H]1O[C@@H]12 [Tiotropium Bromide hydrate] | 0.36
33 | CN(C)CCc1c[nH]c2ccc(CS(=O)(=O)N3CCCC3)cc12 [Almotriptan Malate] | -0.42
34 | CCN1CCN(C(=O)N[C@@H](C(=O)N[C@@H]2C(=O)N3C(C(=O)O)=C(CSc4nnnn4C)CS[C@H]23)c2ccc(O)cc2)C(=O)C1=O [Cefoperazone] | -0.72
35 | CCC(=O)NS(=O)(=O)c1ccc(-c2c(-c3ccccc3)noc2C)cc1 [Parecoxib] | -0.29
36 | Nc1ccc(S(=O)(=O)NC(=O)c2ccccc2)cc1 [Sulfabenzamide] | -0.51
37 | CC[C@@H](CO)NCCN[C@@H](CC)CO [Ethambutol 2HCl] | 1.13
38 | COC(=O)C1=C(C#N)NC(C)=C(C(=O)OC(C)C)C1c1cccc([N+](=O)[O-])c1 (stereo not given) [Nilvadipine] | -1.16
39 | OC[C@H]1O[C@H](OCC2O[C@@H](O)[C@H](O)[C@@H](O)[C@@H]2O)[C@H](O)[C@@H](O)[C@H]1O (stereo not given in full) [Melibiose] | 0.61
40 | OCCN1CCN(CC/C=C2/c3ccccc3Sc3ccc(C(F)(F)F)cc32)CC1 [Flupenthixol dihydrochloride] | -0.72
